About 79,000 compounds went through this panel and 15% of them were active in at least one assay; those are over-represented in the sample as a whole. Calls of active or inactive are those of the source. Rule as the data show it: active = growth inhibition above about 70%; inactive = the rest.
Columns and labels:
[1] = NCI Yeast Anticancer Drug Screen. Data for the wt2 strain (AID 169);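 also: 0% = growth of vehicle-treated yeast cultures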; conditions: S. cerevisiae wt2 strain growth inhibition, stronger effect = higher value
Method in brief: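 Yeast cells were exposed to test compounds, and growth inhibition was measured relative to vehicle-treated controls.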

[2] = NCI Yeast Anticancer Drug Screen. Data for the mlh1 strain (AID 171);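 also: 0% = growth of vehicle-treated control cultures of the same strain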; conditions: S. cerevisiae mlh1 strain growth inhibition, stronger effect = higher value
Method in brief: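 Yeast carrying a defined genetic alteration in DNA damage repair or cell cycle control were exposed to test compounds. Growth inhibition was measured relative to vehicle-treated controls.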

[3] = NCI Yeast Anticancer Drug Screen. Data for the sgs1 strain (AID 173);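 also: 0% = growth of vehicle-only control cultures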; conditions: S. cerevisiae sgs1 mutant, stronger effect = higher value
Method in brief: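 Yeast mutant strains carrying defined defects in DNA damage repair or cell cycle control were exposed to test compounds. Growth inhibition was scored against vehicle-treated controls.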

[4] = NCI Yeast Anticancer Drug Screen. Data for the mlh1 rad18 strain (AID 175); conditions: S. cerevisiae mlh1 rad18 strain growth inhibition, stronger effect = higher value
Method in brief: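 Growth inhibition of the yeast strain was measured after compound exposure and expressed relative to vehicle-treated controls. The strain carries defined defects in DNA damage repair.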

[5] = NCI Yeast Anticancer Drug Screen. Data for the rad18 strain (AID 177); conditions: S. cerevisiae rad18 mutant growth inhibition, stronger effect = higher value
Method in brief: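 Yeast carrying a defined DNA damage repair alteration were exposed to compounds. Growth inhibition was expressed relative to vehicle-treated controls.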

[6] = NCI Yeast Anticancer Drug Screen. Data for the rad52 strain (AID 147);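 also: 0% = growth of vehicle-treated control cultures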; conditions: S. cerevisiae rad52 mutant growth inhibition, stronger effect = higher value
Method in brief: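 Yeast strain carrying a DNA damage repair alteration was exposed to test compounds. Growth inhibition was measured relative to vehicle-treated controls.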

[7] = NCI Yeast Anticancer Drug Screen. Data for the wt1 strain (AID 149);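 also: 0% = growth of vehicle-treated wt1 cultures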; conditions: S. cerevisiae wt1 strain (SPY 50644) growth inhibition, stronger effect = higher value
Method in brief: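 Compounds are added to wt1 yeast cultures. Growth is then measured. Inhibition is expressed relative to vehicle-treated controls.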

[8] = NCI Yeast Anticancer Drug Screen. Data for the rad50EPP+ strain (AID 151);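 also: 0% = growth of vehicle-treated control cultures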; conditions: S. cerevisiae rad50 mutant strain, stronger effect = higher value
Method in brief: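 Yeast strain carrying rad50 alteration (rad50EPP+) exposed to compounds; growth inhibition measured relative to vehicle-treated controls.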

[9] = NCI Yeast Anticancer Drug Screen. Data for the mgt1 strain (AID 153); conditions: S. cerevisiae mgt1 mutant growth inhibition, stronger effect = higher value
Method in brief: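 Yeast mgt1 strain (DNA repair/cell-cycle alteration panel) exposed to compounds; growth inhibition measured relative to vehicle-treated controls.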

[10] = NCI Yeast Anticancer Drug Screen. Data for the rad50 strain (AID 155);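 also: 0% = growth of vehicle-only cultures of the same strain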; conditions: S. cerevisiae rad50 strain growth inhibition, stronger effect = higher value
Method in brief: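 Inhibition values express reduced yeast growth in compound-treated cultures relative to vehicle-treated controls.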

[11] = NCI Yeast Anticancer Drug Screen. Data for the mec2-1 strain (AID 157); conditions: S. cerevisiae mec2-1 strain, stronger effect = higher value
Method in brief: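 mec2-1 yeast strain, carrying an alteration in DNA damage repair or cell cycle control, was exposed to compounds; growth inhibition was measured relative to vehicle-treated controls.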

[12] = NCI Yeast Anticancer Drug Screen. Data for the rad14 strain (AID 159);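 also: 0% = growth of vehicle-treated control cultures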; conditions: S. cerevisiae rad14 strain growth inhibition, stronger effect = higher value
Method in brief: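 A mutant yeast strain defective in DNA damage repair is treated with compound; inhibition of its growth is scored against untreated, vehicle-exposed cultures.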

[13] = NCI Yeast Anticancer Drug Screen. Data for the sgs1 mgt1 strain (AID 161);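 also: 0% = growth of cultures given vehicle only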; conditions: S. cerevisiae sgs1 mgt1 strain, stronger effect = higher value
Method in brief: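 Compounds are added to genetically altered yeast, and growth is compared with cultures given vehicle alone to give percent inhibition.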

[14] = NCI Yeast Anticancer Drug Screen. Data for the CLN2oe strain (AID 163);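 also: 0% = growth of vehicle-only control cultures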; conditions: S. cerevisiae CLN2oe strain, stronger effect = higher value
Method in brief: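 Yeast cells carrying a defined cell-cycle control alteration were exposed to test compounds. Growth inhibition was scored against vehicle-treated control cultures.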

[15] = NCI Yeast Anticancer Drug Screen. Data for the cln2 rad14 strain (AID 165);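 also: 0% = growth equal to vehicle treated cultures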; conditions: S. cerevisiae cln2 rad14 strain, stronger effect = higher value
Method in brief: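 Yeast carrying cln2 and rad14 alterations (cell cycle control and DNA damage repair) were exposed to compounds. Growth inhibition was measured against vehicle-treated controls.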

[16] = NCI Yeast Anticancer Drug Screen. Data for the bub3 strain (AID 167); conditions: S. cerevisiae bub3 mutant strain, stronger effect = higher value
Method in brief: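 Steps: expose the mutant yeast strain to compound; grow alongside vehicle-treated cultures; measure growth; express inhibition against the vehicle cultures.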

[17] = at 5.0 µM (retest, dose inferred, filed as 0.5)
[18] = at 50.0 µM (retest, dose inferred, filed as 5.0)

Measured: growth inhibition

O=C1NC(=O)c2ccc([N+](=O)[O-])c3cccc1c23
inactive: [1]; at 1.2 µM 21% | [1]; at 3.7 µM 12% | [1]; at 11.0 µM 29% | [1]; at 33.0 µM 43% | [1]; at 100.0 µM 62% | [2]; at 1.2 µM 32% | [2]; at 3.7 µM 28% | [2]; at 11.0 µM 41% | [2]; at 33.0 µM 65% | [3]; at 1.2 µM 41% | [3]; at 3.7 µM 51% | [3]; at 11.0 µM 66% | [4]; [17] 51% | [4]; at 50.0 µM 37.5% | [5]; at 1.2 µM 48%
active: [2]; at 100.0 µM 75% | [3]; at 33.0 µM 78% | [3]; at 100.0 µM 74% | [4]; [18] 87% | [5]; at 3.7 µM 72% | [5]; at 11.0 µM 86% | [5]; at 33.0 µM 93% | [5]; at 100.0 µM 92%

CCCCCCCCCCCCCCCCCC(=O)NCCCN(C)C
active: [6]; at 33.0 µM 97% | [6]; at 100.0 µM 97% | [7]; at 33.0 µM 98% | [7]; at 100.0 µM 97% | [8]; at 33.0 µM 96% | [8]; at 100.0 µM 96% | [9]; at 33.0 µM 98% | [9]; at 100.0 µM 98% | [10]; at 33.0 µM 94% | [10]; [18] 98% | [10]; at 50.0 µM 92.2% | [10]; at 100.0 µM 96% | [11]; at 33.0 µM 98% | [11]; [18] 98% | [11]; at 50.0 µM 93.8% | [11]; at 100.0 µM 98% | [12]; at 33.0 µM 97% | [12]; at 100.0 µM 97% | [13]; [18] 97% | [13]; at 50.0 µM 93.2% | [14]; at 33.0 µM 97% | [14]; at 100.0 µM 97% | [15]; [18] 97% | [15]; at 50.0 µM 92% | [16]; at 33.0 µM 98% | [16]; [18] 95% | [16]; at 50.0 µM 92.2% | [16]; at 100.0 µM 98% | [1]; at 33.0 µM 97% | [1]; at 100.0 µM 98% | [2]; at 33.0 µM 97% | [2]; at 100.0 µM 97% | [3]; at 33.0 µM 96% | [3]; at 100.0 µM 97% | [4]; [18] 99% | [4]; at 50.0 µM 92.5% | [5]; at 33.0 µM 97% | [5]; at 100.0 µM 97%
inactive: [6]; at 1.2 µM -47% | [6]; at 3.7 µM -39% | [6]; at 11.0 µM -44% | [7]; at 1.2 µM -51% | [7]; at 3.7 µM -58% | [7]; at 11.0 µM -56% | [8]; at 1.2 µM -37% | [8]; at 3.7 µM -43% | [8]; at 11.0 µM 33% | [9]; at 1.2 µM -13% | [9]; at 3.7 µM -11% | [9]; at 11.0 µM -19% | [10]; at 1.2 µM -27% | [10]; at 3.7 µM -11% | [10]; [17] 33% | [10]; at 11.0 µM -17% | [11]; at 1.2 µM -31% | [11]; at 3.7 µM -31% | [11]; [17] 50% | [11]; at 11.0 µM -45% | [12]; at 1.2 µM -31% | [12]; at 3.7 µM -29% | [12]; at 11.0 µM -40% | [13]; [17] -32% | [14]; at 1.2 µM -35% | [14]; at 3.7 µM -37% | [14]; at 11.0 µM -80% | [15]; [17] 17% | [16]; at 1.2 µM 4% | [16]; at 3.7 µM 6% | [16]; [17] 42% | [16]; at 11.0 µM 1% | [1]; at 1.2 µM -29% | [1]; at 3.7 µM -27% | [1]; at 11.0 µM -37% | [2]; at 1.2 µM -21% | [2]; at 3.7 µM -35% | [2]; at 11.0 µM -44% | [3]; at 1.2 µM -5% | [3]; at 3.7 µM -13% | [3]; at 11.0 µM -13% | [4]; [17] 36% | [5]; at 1.2 µM -32% | [5]; at 3.7 µM -32% | [5]; at 11.0 µM -12%

O=C(NCCCl)Sc1ccc(Cl)cc1
active: [6]; at 100.0 µM 99% | [7]; at 100.0 µM 80% | [8]; at 100.0 µM 90% | [9]; at 100.0 µM 71% | [10]; [18] 85% | [10]; at 50.0 µM 95.2% | [10]; at 100.0 µM 98% | [11]; [18] 82% | [11]; at 50.0 µM 99.3% | [11]; at 100.0 µM 85% | [12]; at 100.0 µM 75% | [13]; at 50.0 µM 84.5% | [16]; [18] 84% | [16]; at 50.0 µM 96.2% | [16]; at 100.0 µM 91% | [1]; at 100.0 µM 92% | [2]; at 100.0 µM 93% | [3]; at 100.0 µM 90% | [4]; [18] 84% | [4]; at 50.0 µM 97.8% | [5]; at 100.0 µM 93%
inactive: [6]; at 1.2 µM 3% | [6]; at 3.7 µM 7% | [6]; at 11.0 µM 10% | [6]; at 33.0 µM 55% | [7]; at 1.2 µM -3% | [7]; at 3.7 µM -3% | [7]; at 11.0 µM 0% | [7]; at 33.0 µM 21% | [8]; at 1.2 µM 3% | [8]; at 3.7 µM 7% | [8]; at 11.0 µM 22% | [8]; at 33.0 µM 56% | [9]; at 1.2 µM 1% | [9]; at 3.7 µM -2% | [9]; at 11.0 µM -2% | [9]; at 33.0 µM 30% | [10]; at 1.2 µM 4% | [10]; at 3.7 µM -7% | [10]; [17] -166% | [10]; at 11.0 µM 7% | [10]; at 33.0 µM 55% | [11]; at 1.2 µM 1% | [11]; at 3.7 µM 1% | [11]; [17] -52% | [11]; at 11.0 µM -10% | [11]; at 33.0 µM 13% | [12]; at 1.2 µM -1% | [12]; at 3.7 µM -7% | [12]; at 11.0 µM 2% | [12]; at 33.0 µM 33% | [13]; [17] -65% | [13]; [18] 53% | [14]; at 1.2 µM -1% | [14]; at 3.7 µM -2% | [14]; at 11.0 µM -2% | [14]; at 33.0 µM 9% | [14]; at 100.0 µM 60% | [15]; [17] -67% | [15]; [18] 8% | [15]; at 50.0 µM 42.8% | [16]; at 1.2 µM 2% | [16]; at 3.7 µM 0% | [16]; [17] -71% | [16]; at 11.0 µM 1% | [16]; at 33.0 µM 29% | [1]; at 1.2 µM 1% | [1]; at 3.7 µM 0% | [1]; at 11.0 µM 0% | [1]; at 33.0 µM 30% | [2]; at 1.2 µM -5% | [2]; at 3.7 µM 1% | [2]; at 11.0 µM 2% | [2]; at 33.0 µM 19% | [3]; at 1.2 µM 0% | [3]; at 3.7 µM 13% | [3]; at 11.0 µM 22% | [3]; at 33.0 µM 60% | [4]; [17] -141% | [5]; at 1.2 µM 0% | [5]; at 3.7 µM 3% | [5]; at 11.0 µM 5% | [5]; at 33.0 µM 44%

— PubChem BioAssay (NCI)
